# Screens as filed in PubChem.
# Sampled rows, rich in hits. Any-hit rate of the full collection: about 7.2%.
# RE007 growth inh: less growth of the S. pombe RE007 Vpr strain | S. pombe RE007 Vpr strain, BacTiter-Glo ATP luminescence, 24 h | Potency, µM (titrated, usually from 92.2 µM), usual class: inhibitors | actives 0.21% (n = 360,000); active = well fitted falling curve with a large enough effect; inconclusive = small, poorly fitted or top-dose-only effect; inactive = no such curve, though single readings can be large or run the other way; note: nearly all actives have a fitted effect of over 50% in size
#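 Fission yeast RE007 carrying one integrated HIV-1 vpr copy, seeded at OD 0.01 in PMG+AL medium with 23 nL pinned compound. Grown 24 h at 30 degrees; viability read by BacTiter-Glo luminescence after 5 min.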
# FMDV antiviral: foot and mouth disease virus antiviral activity. actives 1.2% (n = 410,000). Potency, µM (top dose mostly 57.9 µM), hits mostly inhibitors. AID 1159524. FMDV antiviral cell-based qHTS; calls by dose curve; tested in HEK293T cells; note: read-out not given here; nearly all actives have a fitted effect of over 45% in size
# Lassa entry inh: blocks Lassa virus binding to or entry into cells; Lassa virus pseudotype entry inhibition, cell reporter; Potency, µM (highest dose often 37.9 µM), most hits filed as inhibitors; actives 1.2% (n = 300,000); AID 540256; calls by dose curve; tested in HEK293 cells; note: nearly all actives have a fitted effect of over 50% in size
# Sm TGR block: blocks Schistosoma mansoni thioredoxin glutathione reductase; Potency, µM (series often up to 114 µM), hits mostly inhibitors; AID 485364; purified TGR, DTNB reduction, TNB absorbance 405 nm; Q962Y6; actives 3% (n = 360,000); note: nearly all actives have a fitted effect of over 60% in size
#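 First, TGR (20 nM dispensed) and NADPH were mixed with compound. Second, a 15 min room-temperature incubation followed. Third, further NADPH and then DTNB were added to start the reaction. Finally, TNB absorbance was monitored kinetically.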
# Marburg entry inh: Marburg virus entry inhibition | actives 1.8% (n = 300,000) | AID 540276 | Marburg virus pseudotyped entry inhibition, cell reporter | Potency, µM (series often up to 37.8 µM), hits mostly inhibitors; calls by dose curve; tested in HEK293 cells
# HCV inh: inhibitors of hepatitis C virus infection; Huh7.5.1 HCVcc-Cre infection, luciferase reporter, 44 h; Potency, µM (highest dose often 41.8 µM), usual class: inhibitors; actives 3.4% (n = 340,000); AID 651820
#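 Luciferase read-out (15 sec integration) after a 15 min room-temperature substrate step quantifies HCVcc-Cre infection. Cells, 1,000 per well, had compound added 4 h post-plating, then virus at ~0.5 moi, and were cultured 44 h.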
# Hits are given with their value; . = inactive; ? = inconclusive; / = not tested or not shown; ! = not confirmed by another sample; [ ] = dose if it differs, or a comment. Unless noted, calls come from the whole dose curve; as a rule, active = well fitted curve in the direction sought with a large enough effect; inconclusive = small, poorly fitted or top-dose-only effect, or another doubt; inactive = no such curve, though single readings can be large; an effect the other way counts as inactive or inconclusive.
SMILES,RE007 growth inh,FMDV antiviral,Lassa entry inh,Sm TGR block,Marburg entry inh,HCV inh
Cc1oc(-c2ccccc2)nc1CS(=O)CC(=O)NC1CCCCCC1 (stereo unspecified),.,.,/,7.1µM,/,.
C=CCOC(=O)C(C(C)=O)[C@@H](NC(=O)OC)c1ccco1 (stereo partly specified),/,/,/,/,.,/
Cc1cccc(NC(=O)CSc2nnc(-c3ccco3)c(-c3ccco3)n2)c1,.,?,.,3.55µM,.,?
CCN(CC)C(=O)CSC(Nc1ccc(F)cc1)=C(C#N)C#N,.,?,.,.,?,.
CN(C)c1ccc(C(c2nnnn2CCOC(=O)Nc2ccc(Cl)cc2)N2CCOCC2)cc1 (stereo unspecified),.,.,.,25.1µM,.,.
CCN(CC)CCN(C(=O)c1cccc(N2C(=O)CCC2=O)c1)c1nc2cc3c(cc2s1)OCO3,.,.,.,.,.,.
COc1ccc(C2=C(C)C(=O)N(Cc3ccc(C(=O)NC(C)c4ccccc4)cc3)S2(=O)=O)cc1 (stereo unspecified),/,.,.,.,/,/
C=CCOc1ccccc1CNc1cccc(F)c1,.,.,.,.,.,.
COc1ccc(N2CCN(c3cc(C)nc4ccc(OC)cc34)CC2)cc1,.,?,?,.,?,6.3µM
O=C(O)c1ccc(-c2cccc([N+](=O)[O-])c2)o1,.,.,/,35.5µM,/,.
CC1(C)CC(=O)c2c(oc3ccc(NS(=O)(=O)c4cccc5cccnc45)cc23)C1,.,11µM,?,.,?,?
Cc1cc(C(=O)N2CCOc3ccc(CN4CCC(Oc5cccnc5)CC4)cc3C2)c(C)o1,/,.,/,/,/,/
COc1ccc(C2C=C(c3ccc(Cl)cc3)Nc3nc(-c4ccc(Cl)cc4)nn32)cc1 (stereo unspecified),/,?,?,.,?,/
COc1cc(C(=O)NCCc2c[nH]c3ccccc23)ccc1OCc1c(C)noc1C,.,?,7.9µM,.,.,.
CCCC1NC(C(=O)O)Cc2c1[nH]c1ccccc21 (stereo unspecified),.,.,.,45µM,.,.
Cc1ccc(NC(=O)Nc2cccn(Cc3c(F)cccc3Cl)c2=O)cc1,.,.,/,/,/,11µM
OC(COc1ccccc1)CN(Cc1ccccc1)CC(O)COc1ccccc1 (stereo unspecified),.,.,/,.,/,.
Cc1ccc(-c2csc3nc(SCC(=O)N(C)C)n(Cc4ccccc4)c(=O)c23)cc1,.,.,?,.,?,32µM
Cc1ccc(C)c(/C=C/C(=O)c2ccccc(=O)c2O)c1,?,?,?,13µM,?,?
CC(=O)Nc1cccc(NC(=O)c2cc(-c3cccnc3)nc3ccc(Br)cc23)c1,.,.,.,.,?,14µM
CN(C)/N=C/C=C1\CCC/C(=C\c2ccc(F)c(F)c2)C1=O,.,.,?,16µM,?,?
COCCNc1nnc(SCC(=O)Nc2sc3c(c2C(=O)c2ccccc2)CCCC3)s1,.,?,?,.,?,2.51µM
Cc1ccc(CNC(=O)CCS(=O)(=O)c2ccc(Br)s2)o1,.,.,.,10µM,?,.
Cc1ccc(/C=C2/C(=O)NC(=O)N(C)C2=O)cc1,.,.,.,.,?,.
Cc1occc1C(=O)Nc1cccc(-c2nc(CNC(=O)c3ccc(N4CCCCC4)cc3)c(C)o2)c1,/,.,/,/,/,/
Oc1ccc(Cl)cc1C1=NNC(c2ccc(Cl)cc2)C1 (stereo unspecified),.,.,.,?,.,?
CC(=O)Nc1ccc(S(=O)(=O)Nc2ccc(Cc3ccncc3)cc2)cc1,.,.,?,.,?,.
CCOc1ccccc1NC(=O)CSc1nnc(-c2ccccc2Cl)n1Cc1ccco1,.,.,.,50µM,?,?
C=CC[C@@H]1C=C[C@H](ON=C2c3cc(OC)ccc3O[C@H](c3cccc(OC)c3)[C@@H]2O)[C@H](CO)O1,/,/,/,/,.,/
CCOC(=O)c1c(NC(=O)CSc2c[nH]c3ccccc23)sc2c1CCCC2,.,?,?,.,13µM,11.2µM
